Drawing on PubChem BioAssay (NCI), this text covers growth for 18 molecules.

The panel holds about 83,000 compounds, 20% with a hit somewhere; the sample as a whole holds those more often.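 96-well plates, one dose, 48 hours. Percent growth reported; active if below 10.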 Unmarked numbers belong to inactive results. Active and inactive are the calls of the source.

Experiment in all cases: NCI-60 one-dose screen, 48 h (100 = growth as untreated, 0 = no growth, -100 = all killed)
Common to all, as to conditions: 10 µM unless noted

Experiment [1] relates to T-47D breast.
In experiment [2] the test system is BT-549 breast.
Experiment [3] has as its system MDA-MB-435 melanoma.
The test system of experiment [4] is SW-620 colon.
Experiment [5] relates to MCF7 breast.
Experiment [6] has as its system HCT-116 colon.
The test system of experiment [7] is HCC-2998 colon.
For experiment [8], the system named is KM12 colon.

In the case of `C#CC(=O)Nc1cccc(Nc2nc3c(c(NCc4ccccc4)n2)CCCC3)c1`, the growth in experiment [1] is -38.7% (active); in experiment [2], -70% (active); in experiment [3] it was -70.6% (active); in experiment [4] it was -46.7% (active); in experiment [5], -39.7% (active); in experiment [6] it was -78.8% (active). Further, the growth in experiment [7] was -89.3% (active).
For the molecule `COc1ccc(/C=C/C(=O)c2ccc(Nc3ncnc4ccccc34)cc2)cc1OC`, the growth in experiment [1] was 78.6%; in experiment [2], 56.3%; in experiment [3], 7.77% (active); in experiment [4], 27.5%; in experiment [5], 16.1%; in experiment [6] it was 9.59% (active). Moreover, the growth in experiment [7] was 29.9%.
As to `COc1ccc(-c2nc(N=Nc3c(O)[nH]c4ccccc34)nc(N3CCOCC3)c2C#N)cc1`, the growth in experiment [1] is 65.4%; in experiment [2], 62.8%; in experiment [3], 79.1%; in experiment [4], 66.8%; in experiment [5], 60.6%; in experiment [6] it was 29.7%. Besides, the growth in experiment [7] was 95%.
For `COc1ccc(C(=O)c2cc3c(N)c(C(=O)Nc4ccc(Cl)cc4)sc3nc2C)cc1`, the growth was 66.4% in experiment [1]; 79.5% in experiment [2]; 57.2% in experiment [3]; 64.3% in experiment [4]; 61.8% in experiment [5]; 54.6% in experiment [6]. Moreover, the growth in experiment [7] is 91.6%.
Turning to `CC(C)[N+](C)(CCOC(COc1ccccc1)COc1ccccc1)C(C)C`, the growth in experiment [1] was 85.7%; in experiment [2], 80.6%; in experiment [3], 91.9%; in experiment [4] it was 102%; in experiment [5] it was 91.4%; in experiment [6], 92.2%. For the same molecule, the growth in experiment [7] is 96.7%; in experiment [8], 83.5%.
Take `CCCCCCCCCCCC(=O)C(CCCCCCCCCC)C(=O)Nc1ccccc1` (stereo unspecified): the growth in experiment [1] was 92.1%; in experiment [2], 114%; in experiment [3] it was 110%; in experiment [4], 107%; in experiment [5] it was 108%; in experiment [6], 93.8%. For the same molecule, the growth in experiment [7] is 101%.
With `CNC(=O)Nc1ccc(-c2nc(N3CCOCC3)nc3c2cnn3C2CCOCC2)cc1`, the growth is -15.6% (active) in experiment [1]; -15.4% (active) in experiment [2]; -26.6% (active) in experiment [3]; 12% in experiment [4]; 1.06% (active) in experiment [5]; 12.7% in experiment [6]. Moreover, in experiment [7], the growth was 13.5%.
As to `c1ccc2c(-c3c4ccsc4cc4[nH]c5ccccc5c34)c[nH]c2c1`, the growth in experiment [1] is 26.3%; in experiment [2], 33.9%; in experiment [3] it was 1.93% (active); in experiment [4], 25.4%; in experiment [5], 15%; in experiment [6] it was 17.5%. Also, in experiment [7], the growth was 65.6%.
As for `CC(C)(C)OC(=O)N1CCN(c2ccc(N)cc2)C(=O)C1`, the growth in experiment [1] was 106%; in experiment [2], 116%; in experiment [3] it was 106%; in experiment [4], 109%; in experiment [5], 91.9%; in experiment [6], 99.9%. Besides, the growth in experiment [7] is 102%.
Consider `Clc1nc(Cl)c2ncn(CC3(Cn4cnc5c(Cl)nc(Cl)nc54)COC3)c2n1`, for which the growth was -61.7% (active) in experiment [1]; -93.2% (active) in experiment [2]; -85.7% (active) in experiment [3]; -88.7% (active) in experiment [4]; -52.4% (active) in experiment [5]; -100% (active) in experiment [6]. The growth in experiment [7] is -85.3% (active).
For the molecule `CC(=O)c1cccc(NS(=O)(=O)c2cccc(C(=O)Nc3ccc(Br)cc3)c2)c1`, the growth is 26.7% [25 µM] in experiment [1]; 46.9% [25 µM] in experiment [2]; 37.6% [25 µM] in experiment [3]; 67.4% [25 µM] in experiment [4]; 49% [25 µM] in experiment [5]; 39.9% [25 µM] in experiment [6]. Moreover, the growth in experiment [7] is 79.7% [25 µM].
Take `COc1ccc(NC(=O)c2sc3nc(C)c(C(=O)CCc4cccc(OC)c4)cc3c2N)cc1`: the growth in experiment [1] was 67.6%; in experiment [2] it was 79.6%; in experiment [3], -10.4% (active); in experiment [4] it was 64.7%; in experiment [5], 16.5%; in experiment [6] it was 45.6%. The growth in experiment [7] was 56%.
As for `O=C(Nc1ccc2ncnc(Nc3ccc(Oc4cccc(F)c4)c(Cl)c3)c2c1)c1ccc(CNCCO)cc1`, the growth in experiment [1] was 42.6%; in experiment [2], 85.5%; in experiment [3], -86.3% (active); in experiment [4], -74% (active); in experiment [5], -67.2% (active); in experiment [6], -46.5% (active). For the same molecule, the growth in experiment [7] was -8.44% (active).
As for `O=S(=O)(NCCCNc1nccc(-c2c(-c3ccc(F)c(O)c3)nc3sccn23)n1)c1ccc(F)cc1`, the growth in experiment [1] is -1.88% (active); in experiment [2], 26.7%; in experiment [3] it was -11.7% (active); in experiment [4] it was 11.8%; in experiment [5] it was 4.13% (active); in experiment [6] it was 0.843% (active). For the same molecule, the growth in experiment [7] was 4.68% (active).
Turning to `O=C(O)C(/C=C/c1ccco1)=N\Nc1nc(-c2ccc(Cl)cc2)cs1`, the growth in experiment [1] was 66.6%; in experiment [2], 63.8%; in experiment [3], 45.7%; in experiment [4] it was 71.5%; in experiment [5], 71.9%; in experiment [6] it was 26.3%. For the same molecule, the growth in experiment [7] was 49%.
As to `CSc1nc(O)c(-c2ccccc2)c(=O)[nH]1`, the growth was 100% in experiment [1]; 103% in experiment [2]; 101% in experiment [3]; 98.8% in experiment [4]; 96.3% in experiment [5]; 99.4% in experiment [6].
With `COc1ccc(-c2nc(SC)nc(N3CCOCC3)c2C#N)cc1`, the growth in experiment [1] is 72.9%; in experiment [2] it was 83.7%; in experiment [3], 99.3%; in experiment [4] it was 103%; in experiment [5], 90.6%; in experiment [6], 103%. The growth in experiment [7] was 99.7%.
`Fc1ccccc1CSc1ncnc2nc[nH]c12`: the growth was 97.7% in experiment [1]; 137% in experiment [2]; 109% in experiment [3]; 96% in experiment [4]; 96.9% in experiment [5]; 97.6% in experiment [6]. In experiment [7], the growth is 111%.
